Most compounds without a hit are left out; they make up all but 8% or so of the library.
HCMV antiviral = inhibitors of human cytomegalovirus; activity change, negative = inhibition, % at 57.5 µM; 4.5% of 410,000 active; HFF cells, HCMV-luciferase reporter, 72 h; hits give low values; in the data active = activity change below about -60%; inconclusive = no clear call, values can overlap the other calls; inactive = above about -39%
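Screen run at 2 compound doses on HFFs infected with reporter HCMV, MOI 1 PFU/cell. Luciferase activity from cell lysates at 72 h post infection gave inhibition relative to buffer-only and Salinomycin wells.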
Marburg entry inh = inhibitors of Marburg virus binding or cell entry; Marburg virus pseudotyped entry inhibition, cell reporter; Potency, µM (highest dose often 37.8 µM), most hits filed as inhibitors; 1.8% of 300,000 active; AID 540276; calls by dose curve; tested in HEK293 cells
HCV inhibitor = blocks hepatitis C virus; Huh7.5.1 HCVcc-Cre infection, luciferase reporter, 44 h; Potency, µM (doses to about 41.8 µM), hits mostly inhibitors; 3.4% of 340,000 active; AID 651820; active = well fitted inhibition curve with a large enough effect; inconclusive = small, poorly fitted or top-dose-only effect, or another doubt; inactive = no such curve, though single readings can be large or run the other way
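Whole-lifecycle infectious HCVcc-Cre system; cells 1,000/well, compound then virus (~0.5 moi) added 4 h after plating, 44 h culture. Luciferase read 15 sec following 15 min substrate incubation, room temp.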
Lassa entry inh = Lassa virus entry inhibition | Lassa virus pseudotype entry inhibition, cell reporter | Potency, µM (highest dose often 37.9 µM), hits mostly inhibitors | 1.2% of 300,000 active | AID 540256; calls by dose curve; tested in HEK293 cells; also: nearly all actives have a fitted effect of over 50% in size
FMDV inh = antivirals against foot and mouth disease virus. FMDV antiviral cell-based qHTS. Potency, µM (titrated, usually from 57.9 µM), actives largely listed as inhibitors. 1.2% of 410,000 active; calls by dose curve; tested in HEK293T cells; also: read-out not given here; nearly all actives have a fitted effect of over 45% in size
SARS PLpro yeast = inhibitors of SARS-CoV papain-like protease in yeast | 0.19% of 330,000 active | Potency, µM (top dose mostly 32.9 µM), most hits filed as activators | S. cerevisiae expressing SARS-CoV PLpro, growth rescue | AID 485353; calls by dose curve; also: nearly all actives have a fitted effect of over 55% in size
Hits are given with their value; . = inactive; ? = inconclusive; / = not tested or not shown; ! = repeats disagree; [ ] = remark or other dose.

SMILES	HCMV antiviral	Marburg entry inh	HCV inhibitor	Lassa entry inh	FMDV inh	SARS PLpro yeast
Cc1c(C(=O)NCc2ccc3c(c2)OCCO3)sc(=O)n1Cc1cccc(C(F)(F)F)c1	-79	/	/	/	.	/
COC(=O)c1nn(-c2ccccc2)c2nnc(Cc3ccc(C)cc3)c(=O)n12	-108.1	?	.	.	.	.
COc1ccc(OC)c(NC(=O)C(=O)NCCC2=CCCCC2)c1	.	?	.	.	.	.
Oc1ccc(CN2CCN(Cc3ccccc3)CC2)c2cccnc12	.	.	10µM	?	.	.
Cc1ccc(OCCn2cc(/C(N)=N/O)c3ccccc32)cc1C	.	.	?	.	?	.
CCOc1ccc(NC(=O)CN2C(=O)C(c3ccc(Cl)cc3)=NC2(C)C)cc1	.	.	/	.	.	/
COc1ccc(CSCC(=O)N/N=C/c2ccccc2O)cc1	.	?	8.9µM	?	.	.
CN1CCN(NC(=O)c2cc(-c3ccc(Br)s3)nc3ccccc23)CC1	.	?	10µM	?	.	.
O=C(Cc1ccc2c(c1)OCO2)NN=Cc1ccc([N+](=O)[O-])o1	.	10µM	10µM	?	.	.
Cc1ccc(C23CC4CC(CC(C(=O)N5CCN(C)CC5)(C4)C2)C3)cc1	.	.	2.51µM	/	?	.
COC(=O)c1c(Cc2ccccc2Cl)c[nH]c1C	-67	?	.	.	.	.
Cc1ccccc1CNC(=O)Nc1ccc2c(c1)N(C)C(=O)c1ccccc1S2	-96.7	.	/	.	?	/
CN1C(=O)/C(=C/c2ccccc2Cl)Sc2ccc(C(=O)NCc3cccnc3)cc21	.	?	.	?	40µM	.
CC(C)(C)OC(=O)N1CCC(c2c(C(=O)NCC3CCN(C4CCCC4)C3)cnn2-c2ccc(F)cc2)CC1 (stereo not given)	?	?	.	?	.	.
O=C1CS/C(=N\N=C\c2ccccc2Cl)N1CC1CC1	.	/	.	/	?	.
CCOC(=O)c1cc(-c2ccccc2)n(-c2cccc(C(=O)Nc3ccc(F)c(F)c3)c2)c1C	?	/	/	.	?	/
Clc1ccc(COC(Cn2ccnc2)c2ccc(Cl)cc2Cl)c(Cl)c1 (stereo not given)	-61!	?	?	?	?	.
CCCCC[C@@H](C)N1C[C@@H](COCc2ccccc2)Oc2cc(N3CC[C@H](N(C)C)C3)ccc2S1(=O)=O	-63	/	/	/	.	/
COc1cc(C23CCCN(CCC(C(C)(C)C)C2)C32OCCO2)cc(OC)c1OC (stereo not given)	.	/	/	/	.	/
CC(=Nc1ccc2c(c1)CCC2)c1c(O)n(C2CCCCC2)c(=O)[nH]c1=O	.	.	.	.	.	.
COC(=O)c1cc2ccc(OC)cc2c2cc(OC)c(OC)cc12	.	/	1.41µM	/	?	.
COC(=O)c1c(N2C(=O)CC(Sc3ccccc3C(=O)O)C2=O)sc2c1CCCC2 (stereo not given)	.	.	.	.	.	.
Cc1ccc(-c2csc3ncnc(OCC(=O)NC(=O)NCc4ccco4)c23)cc1	.	21µM	.	?	?	.
CC(C)NC(=O)CN1C(=O)CSc2ccc(S(=O)(=O)N3CCCC3)cc21	.	.	.	.	.	.
CCOc1ccc(CNS(=O)(=O)c2cc3c(cc2C)NC(=O)CO3)cc1OC	.	/	/	.	.	/
SMILES	HCMV antiviral	Marburg entry inh	HCV inhibitor	Lassa entry inh	FMDV inh	SARS PLpro yeast
CSc1ccc(CN2CCC2(C)C(=O)Nc2cnc3ccccc3c2)cc1 (stereo not given)	.	/	/	/	.	/
O=C(N/C(=C/c1cccs1)C(=O)N1CCCCCC1)c1ccccc1	-97.7	.	.	.	.	.
CCOC(=O)c1c(Cc2cccc(Cl)c2)c[nH]c1C	-62	.	.	.	.	.
COc1ccc(/C=C/C(=O)CC(=O)/C=C/c2cccc(O)c2OC)cc1O	/	/	/	/	.	/
CSc1ccc(/C=N/Nc2cccc(C(=O)O)c2)cc1	/	?	.	0.891µM	2.24µM	.
Clc1ccc(-n2c(Cc3ccccc3)nnc2SCc2nc(-c3cccs3)no2)cc1	.	.	/	?	.	/
COc1ccc(C(=O)Nc2cc(OC)ccc2OC)cc1	.	.	11.2µM	.	.	.
CSc1ncccc1C(=O)N1CCOc2ccc(C(C)(O)CCn3cccn3)cc2C1 (stereo not given)	/	/	/	/	.	/
COC(=O)c1nn(-c2cccc(C)c2)c2nnc(Cc3ccccc3)c(=O)n12	.	.	.	?	.	.
Cc1cc(=O)oc2c3c(cc(OCC(=O)NCc4ccccc4)c12)OC(C)(C)CC3	.	/	5.6µM	/	.	.
O=C(Nc1nc(-c2ccc(Oc3ccccc3)cc2)cs1)C1=COCCO1	-64	?	?	?	?	.
Cc1oc2c(cc(NS(=O)(=O)c3ccc(F)cc3)c3ccccc32)c1C(=O)OCc1ccccc1	.	.	/	.	.	/
C(=C\c1ccc2ccccc2n1)/c1ccccc1	.	/	.	/	.	.
O=C1CC(/C=C/c2ccc(Cl)cc2)=Nc2ccccc2N1	-91	/	?	/	.	.
O=C(N/C(=C/c1ccc(F)cc1)C(=O)N1CCOCC1)c1ccccc1	.	.	.	.	.	.
O=C1C=CC(=O)c2c(O)c(Cl)c(Cl)c(O)c21	/	/	/	/	.	/
O=C(Nc1ccc(S(=O)(=O)Nc2ncccn2)cc1)c1ccc(F)c(S(=O)(=O)N2CCOCC2)c1	.	/	.	/	.	.
CC(C)C[C@H](NC(=O)OC(C)(C)C)C(=O)N[C@@H](CO)[C@H](O)[C@@H]1C[C@@H]1C(=O)N1CCCC1	.	/	.	/	.	.
O=C(NC1CCCc2ccccc21)c1c(F)cccc1Cl (stereo not given)	-67	.	.	.	.	.
COc1ccc(/C=C/C(=O)c2c(C)cc(C)[nH]c2=O)c2ccccc12	-99.6	?	11.2µM	?	.	.
COC(=O)c1ccccc1NC(=O)CCc1c(C)nc2c(c(C)nn2-c2ccccc2)c1C	.	.	/	.	.	/
COc1cccc(NC(=O)COC(=O)CCn2c(C)csc2=O)c1	.	.	.	.	.	.
CSc1nnc(C(C)(C)C)c(=O)n1N/C=C1\C(=O)CCC2=C1CCCC2	/	.	/	/	/	/
CCn1c(C(=O)N2CCC(C(=O)NCc3ccc(OC)cc3)CC2)cc2sccc21	/	.	.	?	.	.
CC(O)CNc1nc2sc3c(c2c(=O)n1CCc1ccccc1)CCCCC3 (stereo not given)	.	?	.	25.9µM	.	.
CN(Cc1ccccc1)C(=O)C1CCC(CNS(=O)(=O)c2cccc3cccnc23)CC1 (stereo not given)	-62	/	?	/	.	.
Cc1ccc(Nc2nc(-c3sc(N)nc3C)cs2)cc1	.	/	.	/	.	.
O=C(c1cc(Sc2ccc(Cl)cc2)nc2ccccc12)N1CCN(c2ccccn2)CC1	.	.	?	?	?	.
CCOC(=O)[C@]12Cc3cc(OC)ccc3[C@H]1N(Cc1ccccc1)C(=O)c1ccccc12	.	/	?	/	.	/
